# Data: PubChem BioAssay (Tox21)
# Inconclusive results are not listed. Entries that show only a call come without a potency. The source made the active and inactive calls. Calls follow the shape of the dose curve; as a rule, active = well fitted cell-killing curve with a large enough effect in the repeat runs; inconclusive = weak or mixed curves; inactive = flat fitted curve, though single readings scatter.
# Assay: qHTS assay to identify small molecule antagonists of the estrogen related receptor (ERR) signaling pathway - cell viability counter screen (AID 1224818);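 also: viability measured after 17.5 h of compound exposure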
# Settings: ERR reporter cell line viability counter screen; series mostly up to 46.1 µM
# Procedure, shortened: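 Quantitative high-throughput viability counter screen in ERR cells. Compounds (DMSO) incubated 17.5 h at 37 C; read-out was CellTiter-Fluor fluorescence.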
# Potency is read from the fitted curve at half-maximal effect.
row,SMILES,Potency
1,CCCc1c(-c2ccc(O)cc2)nn(-c2ccc(O)cc2)c1-c1ccc(O)cc1,inactive
2,C[C@H](NC(=O)/C(C#N)=C/c1ccc(O)c(O)c1)c1ccccc1,inactive
3,O=c1[nH]c(=S)[nH]c(-c2ccccc2)c1Cc1c(O)ccc2ccccc12,inactive
4,c1ccc2c(c1)CC(N1CCN(c3cccc4c3OCCO4)CC1)C2,inactive
5,O=C(N[C@@H](Cc1ccccc1)C(=O)CCl)OCc1ccccc1,19.6 µM (active)
6,O=C(/C=C/c1ccc(O)cc1)c1ccc(O)cc1O,inactive
7,O=C(O)C1=CCCNC1,inactive
8,O=c1ccc2c(OCCCCc3ccccc3)c3ccoc3cc2o1,inactive
9,O=c1[nH]c(=O)c2nc3ccccc3nc2[nH]1,inactive
10,CNC(=O)c1cc2c(cn1)[nH]c1ccccc12,inactive
11,Clc1ccc(N2CCN(Cc3cc4ccccn4n3)CC2)cc1,inactive
12,Cc1cccc(C(=O)NCN2CCN(c3ccccc3C#N)CC2)c1,inactive
13,COc1ccc2c(c1)CCC1C2CC[C@@]2(C)C1CC[C@@H]2NCCCCCCN1C(=O)C=CC1=O (some centres undefined),inactive
14,Cn1cc(C2=C(c3ccc(Cl)cc3Cl)C(=O)NC2=O)c2ccccc21,inactive
15,N[C@@H](Cn1ccc(=O)c(O)c1)C(=O)O,inactive
16,[N-]=[N+]=Nc1ccc(C(=O)CSC[C@H](NC(=O)CC[C@H](N)C(=O)O)C(=O)NCC(=O)O)cc1,inactive
17,CC1CN(S(=O)(=O)c2cccc3cnccc23)CCN1 (centres undefined),inactive
18,NC(=O)c1ccc2[nH]ccc2c1,inactive
19,CN1Cc2sccc2C(c2ccc(O)c(O)c2)C1 (centres undefined),inactive
